Rows were chosen to be rich in hits. Some 8% of all compounds tested hit in one or more screens of this group.
HCV inh – HCV inhibition; Huh7.5.1 HCVcc-Cre infection, luciferase reporter, 44 h; Potency, µM (doses to about 41.8 µM), for the others: at the highest dose activity change, negative = inhibition, most hits filed as inhibitors; actives 3.4% (n = 340,000); AID 651820; active = well fitted inhibition curve with a large enough effect; inconclusive = small, poorly fitted or top-dose-only effect, or another doubt; inactive = no such curve, though single readings can be large or run the other way; note: potency is the fitted concentration of half-maximal effect; % is set by controls: 0 for no effect and ±100 for the full control effect
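Whole-lifecycle infectious HCVcc-Cre system; cells 1,000/well, compound then virus (~0.5 moi) added 4 h after plating, 44 h culture. Luciferase read 15 sec following 15 min substrate incubation, room temp.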
HCMV antiviral – human cytomegalovirus inhibition | HFF cells, HCMV-luciferase reporter, 72 h; active compounds read low | activity change, negative = inhibition, % at 57.5 µM | actives 4.5% (n = 410,000) | AID 1259415; in the data active = activity change below about -60%; inconclusive = no clear call, values can overlap the other calls; inactive = above about -39%; note: % is set by controls: 0 for no effect and ±100 for the full control effect
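After 16 h attachment at 37C, HFF cells received test compound and HCMV-luciferase (1 PFU/cell); reporter luminescence read 72 h later, data normalized against buffer-only and known inhibitor Salinomycin.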
SARS PLpro yeast – inhibitors of SARS-CoV papain-like protease in yeast; Potency, µM (doses to about 32.9 µM), for the others: at the top dose activity, positive = growth rescue, hits mostly activators; actives 0.19% (n = 330,000); S. cerevisiae expressing SARS-CoV PLpro, growth rescue; calls by dose curve; note: potency is the fitted concentration of half-maximal effect; 0% is about no effect; nearly all actives have a fitted effect of over 55% in size
FMDV antiviral – foot and mouth disease virus antiviral activity | FMDV antiviral cell-based qHTS | Potency, µM (top dose mostly 57.9 µM), for inactives: at the top dose activity change, negative = inhibition, actives largely listed as inhibitors | actives 1.2% (n = 410,000) | AID 1159524; calls by dose curve; tested in HEK293T cells; note: read-out not given here; potency is the fitted concentration of half-maximal effect; % is set by controls: 0 for no effect and ±100 for the full control effect; nearly all actives have a fitted effect of over 45% in size
Marburg entry inh – Marburg virus entry inhibition; Marburg virus pseudotyped entry inhibition, cell reporter; actives 1.8% (n = 300,000); Potency, µM (titrated, usually from 37.8 µM), for the others: at the top dose activity change, negative = inhibition, hits mostly inhibitors; calls by dose curve; tested in HEK293 cells; note: potency is the fitted concentration of half-maximal effect; % is set by controls: 0 for no effect and ±100 for the full control effect
Lassa entry inh – inhibitors of Lassa virus binding or cell entry | Lassa virus pseudotype entry inhibition, cell reporter | Potency, µM (titrated, usually from 37.9 µM), without a hit: top-dose activity change, negative = inhibition, most hits filed as inhibitors | actives 1.2% (n = 300,000) | AID 540256; calls by dose curve; tested in HEK293 cells; note: potency is the fitted concentration of half-maximal effect; % is set by controls: 0 for no effect and ±100 for the full control effect; nearly all actives have a fitted effect of over 50% in size
Numbers without * were called inactive; ? = inconclusive; . = no result given; [ ] = remark or other dose.

SMILES	HCV inh	HCMV antiviral	SARS PLpro yeast	FMDV antiviral	Marburg entry inh	Lassa entry inh
CCCc1nc2sc3c(N4CCCCC4)ncnc3c2c2c1CCCC2	.	-39	.	-15%	12%[46.1 µM]	-2%[46.1 µM]
Fc1ccc(-n2nnnc2-c2ccccc2Cl)cc1	21%	-67*	0%	-7%	?	-26%[46.1 µM]
COc1ccccc1CCNC(=O)C(=O)Nc1cc2c3c(c1)CC(=O)N3CCC2	?	-23	3%	-9%	11%	1%
Cc1ccc(NC(=O)c2cc3ccccc3o2)cc1S(=O)(=O)N(C)C	11µM*	12	-2%	-36%	16%	?
Clc1cccc(Nc2ncnc3c2cnn3-c2ccccc2)c1	11µM*	-32	-13%	3%	.	.
Cn1cc(CNCc2cnc3ccccn23)c(-c2ccc(Oc3ccccc3)cc2)n1	?	?	0%	-11%	?	?
COc1ccc(-c2nnc(Nc3nc4c(OC)cccc4s3)o2)cc1	?	2	-7%	16%	0%	-9%
Brc1ccc(CN2C3=NCCCN3c3ccccc32)cc1	?	?	2%	?	10µM*	?
COc1cccc(/C=N/NC(=S)Nc2cccc(C(=O)O)c2)c1O	12%	52	9%	?	5.8µM*	5.8µM*
Cc1cc(C)cc(N2C(=O)NC(=O)/C(=C\c3cccn3-c3ccccc3)C2=O)c1	?	-20	-42%	35µM*	?	?
C=C[C@H](Cc1ccccc1)N(Cc1ccccc1)S(=O)(=O)N(Cc1ccccc1)[C@H](C=C)Cc1ccccc1	-3%[8.37 µM]	-86*	-9%	?	.	.
Cc1c(C(=O)OCc2ccccc2)[nH]c2c1C(=O)CC(c1ccco1)C2 (stereo unspecified)	?	.	-3%	-26%	.	.
COc1ccc(C(=O)Nc2cccc(-c3nnc(-c4ccco4)o3)c2)cc1	13µM*	-17	-19%	35µM*	?	-17%
CC(C)CNC(=O)c1cc([N+](=O)[O-])ccc1N1CCCCC1	-16%	?	0%	-5%	1%	1%
Cc1ccc2c(c1)N(C(=O)CCC(=O)N1CCN(c3ccccn3)CC1)CC(C)O2 (stereo unspecified)	-10%	-71*	3%	-8%	.	.
Cc1ccc(N(CCCCN2C(=O)c3ccccc3C2=O)C(=O)c2cccc([N+](=O)[O-])c2)cc1	-13%	-24	-6%	-27%	-9%	-2%
Cc1ccc(NC(=O)C(=O)c2c(-c3ccccc3)cc3ccccn23)cc1S(=O)(=O)N1CCOCC1	?	-76*	0%	-16%	?	-1%
Cc1ccccc1NC(=O)C(Cl)=C(Cl)Cl	?	-78*	-2%	?	?	-22%[46.1 µM]
COc1ccc(-c2coc3cc4oc(=O)c5ccccc5c4cc23)cc1F	?	-85*	9%	-16%	-2%	?
C[C@H]1[C@@H](NC(=O)Nc2ccccc2)CC[C@@]23CCCN2C(=O)CCC[C@@H]13	.	0	.	.	.	.
CCCCOc1ccc(S(=O)(=O)Nc2cc(OC)ccc2OC)cc1	10µM*	?	.	.	?	-27%
COc1cc(NC(=O)c2cnc(N)o2)cc(C(=O)Nc2cccc(C(F)(F)F)c2)c1	?	?	-4%	18µM*	.	.
COc1ccc(CC(=O)Nc2cc(S(=O)(=O)N3CCCCC3)ccc2C)cc1OC	10µM*	-69*	6%	?	?	?
CCOc1cc(NC(=O)C2CC2)c(OCC)cc1NC(=O)c1ccccc1OCC	?	-9	-1%	-29%	10µM*	?
COC(=O)N[C@H](CC(C)=O)c1ccc2c(c1)OCO2	.	.	.	.	-17%[14.2 µM]	.
SMILES	HCV inh	HCMV antiviral	SARS PLpro yeast	FMDV antiviral	Marburg entry inh	Lassa entry inh
CC(=O)c1cccc(NS(=O)(=O)c2ccc(-c3cnc(C4CC4)o3)cc2)c1	?	-85*	4%	-15%	.	.
COc1cccc(C(=O)C2CCCN(Cc3cccn3-c3ccccn3)C2)c1 (stereo unspecified)	-25%	-63*	-1%	-26%	?	?
Clc1ccc2nc3ccccn3c2c1	10µM*	8	-27%	24%	-3%	22%
COc1ccc(C2c3ccc4ccccc4c3Oc3ncn(CCCN(C)C)c(=N)c32)cc1 (stereo unspecified)	?	-64*	-1%	1%	1.8µM*	?
CN(C)CC(C)(C)CNC(=O)C1CCN(CCCc2ccccc2)CC1	13µM*	23	?	15%	.	.
O=C(NCCc1ccccc1)c1ccc2c(c1)N(Cc1ccc(F)cc1)C(=O)CS2	.	-2	.	?	.	-22%[46.1 µM]
Cc1ccc(C(=O)Nc2cccc(-c3nc(CNC(=O)[C@@H]4C[C@@H](C)NC(=S)N4)c(C)o3)c2)s1	.	.	.	29%	.	.
O=C(/C=C/c1cccs1)Nc1nncs1	-9%	0	-2%	59%	.	.
O=C(O)c1[nH]c2ccc([N+](=O)[O-])cc2c1-c1ccccc1	21%	61	0%	-17%	.	.
Cc1cc([N+](=O)[O-])ccc1NC(=O)CSc1nccn1C	.	-4	.	-5%	?	9%[46.1 µM]
Cc1nnc(NC(=O)CSc2ccc([N+](=O)[O-])cn2)s1	8%	35	0%	-3%	25%[46.1 µM]	-12%[46.1 µM]
CCN1/C(=C/c2cccc[n+]2C)Sc2ccc(OC)cc21	3.5µM*	-94*	-5%	?	8%	.
CCCNC(=O)C1(C)CCCN(Cc2ccccc2Cl)C1 (stereo unspecified)	.	-77*	.	-2%	.	.
O=C(c1ccncc1)N1N=C(c2ccc(Br)cc2)CC1c1ccccc1O (stereo unspecified)	?	1	-7%	?	?	.
Cc1ccc(C(=O)Nc2ccc3c(c2)OCO3)o1	6%	146	-10%	40%	-12%	-9%
O=C1OCC2=C1C(c1ccc3c(c1)OCO3)Sc1ccccc1N2 (stereo unspecified)	?	?	-1%	-29%	?	-12%
CN1OC(C)(CC(=O)Nc2ccccc2)N=C1c1ccc(Br)cc1 (stereo unspecified)	.	-12	.	.	.	.
O=C(c1ccccc1)N1N=C(c2ccccc2)CC1c1ccccc1O (stereo unspecified)	-12%	-62*	-4%	-18%	-29%[46.1 µM]	?
COC(=O)c1cc(OC)c(OC)cc1NC(=O)c1ccc2c(c1)CCN2S(C)(=O)=O	.	-3	.	-17%	-9%[46.1 µM]	0%[46.1 µM]
